Assay results: PubChem BioAssay (NCATS)
Several values for one entry are separate records, joined by “and”; a condition that tells them apart may be missing. Equal values may be shown once. Results filed as inconclusive are left out. Entries that show only a call come without a potency. A number with no mark means an inactive call. Activity calls are given as the source filed them. Calls follow the shape of the dose curve; as a rule, active = well fitted cell-killing curve with a large enough effect; inconclusive = small, poorly fitted or top-dose-only effect, or effect the other way; inactive = no such curve, though single readings can be large or run the other way.

Assays:
[1] = Viability qHTS for spleen associated tyrosine kinase inhibitor (SYKi) naive MV4-11 cells (AID 1963823); settings: MV4-11 AML viability, CellTiter-Glo luminescence, 72 h; series mostly up to 45 µM; also: nearly all actives have a fitted effect of over 40% in size
In short: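 Luminescence from CellTiter-Glo, developed 10 min at room temperature, gave viability of MV4-11 cells never exposed to SYK inhibitor. Cells (500/well) had been incubated with compounds for 72 hr under standard culture conditions.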

[2] = Viability qHTS for spleen associated tyrosine kinase inhibitor (SYKi) drug resistant MV4-11 cells (AID 1963824); settings: SYKi-resistant MV4-11 viability, CellTiter-Glo, 72 h; series mostly up to 45 µM; also: nearly all actives have a fitted effect of over 35% in size
In short: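 SYK-inhibitor-resistant MV4-11 AML cells were seeded at 500 per well onto compound and cultured 72 hours (37 °C, 5% CO2). CellTiter-Glo was then added, and after 10 min at room temperature, luminescence gave viability.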
Potency is read from the fitted curve at half-maximal effect.

## CNC(=O)c1ccc2cc([C@@]3(O)CCn4cncc43)ccc2c1
[1]
  Potency: inactive
[2]
  Potency: inactive

## C/C=C/C=C/C=C/C(=O)N(C)C(C(=O)NC(C)C(=O)N1CCCC1C(N)=O)C(C)C (stereo not given)
[1]
  Potency: inactive
[2]
  Potency: inactive

## COC(=N)c1nc2ccc3ncnc(Nc4ccc(F)cc4Br)c3c2s1
[1]
  Potency: 1.46 µM (active)
[2]
  Potency: 820 nM (active)

## COc1ccc(Cl)cc1[C@@]1(F)C(=O)Nc2cc(C(F)(F)F)ccc21
[1]
  Potency: 9.2 µM (active)
[2]
  Potency: 6510 nM (active)

## COc1cc(C(C)=O)ccc1O[C@@H]1O[C@H](CO[C@@H]2OC[C@@H](O)[C@H](O)[C@H]2O)[C@@H](O)[C@H](O)[C@H]1O
[1]
  Potency: inactive
[2]
  Potency: inactive

## CC(=O)O[C@@H]1C[C@H](O)[C@@]23CO[C@H](O)[C@]1(C)C2C[C@@H](O)[C@]1(C)C3C(=O)[C@H](OC(C)=O)[C@@]2(C)[C@H](c3ccoc3)C[C@H]3O[C@]321 (stereo not given in full)
[1]
  Potency: 0.0385 µM (active)
[2]
  Potency: 34.3 nM (active)

## C=C[C@H]1[C@H](O[C@@H]2O[C@H](CO)[C@@H](O)[C@H](O)[C@H]2O)OC=C(C(=O)OC)[C@H]1CCO
[1]
  Potency: inactive
[2]
  Potency: inactive

## CC1(C)SC2C(NC(=O)[C@H](C(=O)O)c3ccsc3)C(=O)N2C1C(=O)O (stereo not given in full)
[1]
  Potency: inactive
[2]
  Potency: inactive

## CC(/C=C/C1=CC2=CC(=O)C(C)(O)C(O)C2=CO1)=C\C(C)CCO (stereo not given)
[1]
  Potency: inactive
[2]
  Potency: inactive

## C[C@H](N)C(=O)N[C@@H](Cc1ccc(O)cc1)C(=O)N1CCC[C@H]1C(=O)NCC(=O)N[C@@H](CCCCN)C(=O)N[C@@H](Cc1ccccc1)C(N)=O
[1]
  viability (% of control): 94.9% [at 9.25 µM]
[2]
  viability, % of control: 89.8% [at 9.25 µM]

## Nc1nc(Cl)nc2c1ncn2[C@@H]1O[C@H](CO)[C@@H](O)[C@@H]1F
[1]
  Potency: 106 nM (active) and 263 nM (active)
[2]
  Potency: 188 nM (active) and 332 nM (active)

## Cc1ccc(NS(=O)(=O)c2cc3c(cc2NC(C)CO)NC(=O)CC3)cc1C (stereo not given)
[1]
  Potency: 12.9 µM (active)
[2]
  Potency: 10200 nM (active)

## CC(C)=CCC/C(C)=C/CCC1(C)Oc2c(c(O)cc3c2CN(C(CCC(=O)O)C(=O)O)C3=O)CC1O (stereo not given)
[1]
  Potency: inactive
[2]
  Potency: inactive

## NC(=O)NCCCC(NC(=O)Cc1ccccc1)C(=O)O (stereo not given)
[1]
  Potency: inactive
[2]
  Potency: inactive

## C=C[C@H]1[C@H](O[C@@H]2O[C@H](CO)[C@@H](O)[C@H](O)[C@H]2O)OC=C(C(=O)OC)[C@H]1CC=O
[1]
  Potency: inactive
[2]
  Potency: inactive
